Sampled rows, rich in hits. Any-hit rate of the full collection: about 1.6%.
KCNQ2 pot: KCNQ2 (rat) channel potentiation; O88943; CHO-K1 KCNQ2, FluxOR thallium flux fluorescence; hits give high values; B-score at 10 µM; 310,000 tested, 0.54% active;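 active means fluorescence ratio B-score at least 3 SD of library B-scores, with initial fluorescence B-score within 3 of them, cut at about 5.3 in these data; same plate scores as AID 2156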;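 further: B-score of peak minus minimum over baseline fluorescence ratio after K+ and Tl+ stimulus; positive B-score means potentiation of KCNQ2 with more thallium influx and brighter signal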
Target sequence (O88943 whole entry, looked up): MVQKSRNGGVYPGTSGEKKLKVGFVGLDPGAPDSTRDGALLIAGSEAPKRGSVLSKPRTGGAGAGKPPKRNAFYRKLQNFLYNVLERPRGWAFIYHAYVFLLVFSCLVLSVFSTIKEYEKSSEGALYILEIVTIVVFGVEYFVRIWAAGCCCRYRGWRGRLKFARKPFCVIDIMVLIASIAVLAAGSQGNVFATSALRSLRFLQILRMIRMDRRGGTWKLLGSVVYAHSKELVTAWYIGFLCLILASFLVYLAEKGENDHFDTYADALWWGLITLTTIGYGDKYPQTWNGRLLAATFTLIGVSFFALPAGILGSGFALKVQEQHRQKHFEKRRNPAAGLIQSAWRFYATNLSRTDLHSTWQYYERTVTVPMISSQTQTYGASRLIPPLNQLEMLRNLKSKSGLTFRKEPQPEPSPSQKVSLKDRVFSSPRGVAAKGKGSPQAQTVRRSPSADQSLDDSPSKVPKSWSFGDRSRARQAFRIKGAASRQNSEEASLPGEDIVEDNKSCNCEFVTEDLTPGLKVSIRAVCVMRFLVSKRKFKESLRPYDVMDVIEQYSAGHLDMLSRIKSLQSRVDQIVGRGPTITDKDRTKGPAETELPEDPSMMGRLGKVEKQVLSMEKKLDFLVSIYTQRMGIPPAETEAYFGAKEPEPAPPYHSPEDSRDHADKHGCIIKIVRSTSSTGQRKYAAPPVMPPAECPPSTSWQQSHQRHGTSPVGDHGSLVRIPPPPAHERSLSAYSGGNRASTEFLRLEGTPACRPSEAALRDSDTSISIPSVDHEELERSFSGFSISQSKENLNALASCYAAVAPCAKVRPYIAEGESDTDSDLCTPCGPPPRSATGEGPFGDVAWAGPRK
KCNQ2 inh: inhibitors of rat KCNQ2 potassium channel. O88943. CHO-K1 KCNQ2, FluxOR thallium flux, 20 min; hits give low values. B-score at 10 µM. 310,000 tested, 1.1% active. AID 2156;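 active means fluorescence ratio B-score at most minus 3 library SDs, with starting brightness B-score within 2 library SDs, cut at about -5.5 in these data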
Starred values were filed as active, the others as inactive; i = inactive; · = no result shown.

SMILES | KCNQ2 pot | KCNQ2 inh
Cc1cc(C)nc(OC(C(=O)O)C(OCc2ccccc2)(c2ccccc2)c2ccccc2)n1 (centres undefined) | 0.82 | i
C/C(=C\c1ccccc1)C(=O)N1CCN(c2cccc(C(F)(F)F)c2)CC1 | -6.2 | -6.2*
COc1ccc(C(=O)N2CCN(S(=O)(=O)c3ccc(F)cc3)CC2)cc1OC | · | i
CCNC(=S)NNc1nc(N2CCCCC2)nc(N2CCOCC2)n1 | · | i
Cc1ccc(C(=O)COC(=O)CCC(=O)NC2CCCCC2)cc1C | · | i
CCc1ccc(CN(C)C(=O)c2cc(=O)c3ccccc3o2)cc1 | · | i
COc1ccc(Br)cc1/C=C/C(=O)NC(=S)Nc1ccc(CN2CCOCC2)cc1 | -6.3 | -6.3*
CCCN1CCc2c(sc3nc(SCC)n(-c4ccc(OC)cc4)c(=O)c23)C1 | · | i
CCCC1S/C(=N/N=C/c2ccc(OC)cc2)N(Cc2ccc(OC)cc2)C1=O (centres undefined) | · | i
CC(C)Oc1ccccc1NC(=O)CSc1nccn1C | 2 | i
CCn1cc(C(=O)NCCN(C)CCc2ccccc2)c(=O)c2cc(S(=O)(=O)N(C)C)ccc21 | 0.95 | i
CCCC1S/C(=N/N=C/c2ccc(OC)cc2)N(Cc2ccccc2)C1=O (centres undefined) | -6.2 | -6.2*
Cc1cc(Cl)ccc1OC(C)C(=O)N1CCCN(C(=O)C(C)Oc2ccc(Cl)cc2C)CC1 (centres undefined) | -6.2 | -6.2*
Cc1ccc(CNC(=O)CCS(=O)(=O)c2ccc(Cl)cc2)cc1 | · | i
CCC(NC(=O)COc1cc2c(c3oc(=O)c(C)c(C)c13)CCC(C)(C)O2)C(=O)O (centres undefined) | · | i
COc1ccccc1N=NC1=C(O)CC(C)(C)CC1=O | · | i
CN1C(C(=O)c2ccccc2)=C(N)c2ccccc2S1(=O)=O | · | i
O=C(Nc1ccc(Br)cc1)c1ccc(-n2cnnn2)cc1 | 0.26 | i
COc1ccc(/C=C2\N=C(c3ccc(C)cc3)OC2=O)cc1 | · | i
Cc1cc(C(=O)OC(C(=O)Nc2ccc(C)c(Cl)c2)c2ccccc2)c(C)o1 (centres undefined) | -5.8 | -5.8*
Cc1ccc(S(=O)(=O)NC(CC(C)C)C(=O)Oc2ccc3c4c(c(=O)oc3c2)CCC4)cc1 (centres undefined) | -7.9 | -7.9*
O=C(O)Cn1c(=O)c2c3c(sc2n(Cc2ccccc2F)c1=O)CCCC3 | -6.2 | -6.2*
COc1ccc(NC(=O)N/C=C/c2ccco2)cc1 | 0.31 | i
COc1ccc(S(=O)(=O)n2ccnc2C)c(C)c1C | · | i
COc1ccc(NC(=O)CN(C)C(=O)/C=C/c2cn(-c3ccccc3)nc2-c2ccc(C)cc2)cc1 | · | i
SMILES | KCNQ2 pot | KCNQ2 inh
Cc1ccc(NCc2nnc(SCC(=O)c3ccccc3)o2)c(C)c1 | · | i
CCOC(=O)c1ccccc1NC(=O)c1cn(-c2ccc(C)c(C)c2)c(=O)c2ccccc12 | -6.4 | -6.4*
COc1ccc(OC)c(C2CC(c3c(-c4ccccc4)c4cc(Cl)ccc4[nH]c3=O)=NN2S(C)(=O)=O)c1 (centres undefined) | -7 | -7*
Cc1ccc(NC(=O)c2ccc3c(c2)N(CC(=O)N2CCCCC2)C(=O)C(C)(C)O3)cc1 | -7.9 | -7.9*
CCOC(=O)c1c(C)oc(/N=C/c2ccccc2O)c1C#N | 0.09 | i
O=[N+]([O-])c1ccc(Cc2ccccn2)c([N+](=O)[O-])c1 | 1.1 | i
CN1CCN(S(=O)(=O)c2cccc(C(=O)Nc3cc(C(F)(F)F)ccc3N3CCCCC3)c2)CC1 | -7.3 | -7.3*
CC1CN(c2nc3ccccc3nc2C(C#N)C(=O)NCc2ccc3c(c2)OCO3)CC(C)O1 (centres undefined) | -5.6 | -5.6*
O=C(NCC1COc2ccccc2O1)c1ccc(Br)s1 (centres undefined) | -6.2 | -6.2*
O=C(Sc1cccc2cccnc12)c1ccccc1Br | -6.2 | -6.2*
CN(C(=O)COC(=O)c1ccccc1NCCO)C1CCS(=O)(=O)C1 (centres undefined) | · | i
COc1cccc2c1cc1c(=O)n(CC(=O)NCCCN3CCCCC3)nc(C)n12 | 1 | i
CC(C)(C)OC(=O)N1CC=C2C(C#N)=C(N)C(C#N)(C#N)C(c3cccs3)C2C1 (centres undefined) | -6.2 | -6.2*
CC(C)c1ccc(/C=C(\c2nc3ccccc3[nH]2)S(=O)(=O)c2ccccc2)cc1 | · | i
COc1ccc(CNC(=O)CSc2nc(SC)ns2)cc1 | 1.8 | i
Cc1cc(C(=O)N2CCc3ccccc3C2)on1 | · | i
O=C(NCC1CCCCC1)c1ccc(F)cc1Cl | · | i
COc1ccccc1N1CCN(C(=O)CSc2ccccc2)CC1 | · | i
CC(C)CN1C(=O)NC(NS(=O)(=O)c2ccc(N)cc2)(C(F)(F)F)C1=O (centres undefined) | · | i
O=C1C2=C(CCCC2)C(=O)N1c1cccc(OCCBr)c1 | 7.8* | i
